Compound activity from PubChem.
Shiga toxin inh: A qHTS for Small Molecule Inhibitors of Shiga Toxin; AID 2315, 2010; inhibition, % at 38.7 µM; Vero cells, Shiga toxin protein synthesis inhibition reporter; 9.2% of 290,000 active; in the data active = inhibition mostly above about 28%, no sharp cut-off; inactive = mostly below about 43%
Pf growth 96h: Primary qHTS for delayed death inhibitors of the malarial parasite plastid, 96 hour incubation. 6.9% of 320,000 active. P. falciparum luciferase reporter growth, 96 h. Potency, µM (series often up to 28.7 µM), usual class: inhibitors. AID 504834, 2011
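Parasite growth measured via integrated firefly luciferase reporter in P. falciparum. Infected erythrocytes at 2% hematocrit, 0.05% parasitemia final were treated 96 hours at 37 C under 5% CO2, and luminescence was read.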
Pf growth 48h: Primary qHTS for delayed death inhibitors of the malarial parasite plastid, 48 hour incubation; P. falciparum luciferase growth in erythrocytes, 48 h; Potency, µM (series often up to 28.7 µM), hits mostly inhibitors; 5.9% of 310,000 active; AID 504832, 2011
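Growth was read as firefly luciferase luminescence after a 48 h, 37 C, 5% CO2 exposure of compounds to reporter-bearing P. falciparum cultures (0.1% parasitemia, 2% hematocrit final) in Albumax-supplemented RPMI 1640.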
NS1 function inh: qHTS Assay for Inhibitors of Influenza NS1 Protein Function. Potency, µM (top dose mostly 46.1 µM). 0.4% of 270,000 active. AID 2326, 2010; calls by dose curve; note: actives are rising curves; nearly all actives have a fitted effect of over 50% in size
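Growth recovery, yeast-based: influenza A NS1 expressed in S. cerevisiae causes slow growth, and suppressors are detected by OD600. The parent strain without NS1 is used as positive control.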
Cycloheximide cs: Cycloheximide Counterscreen for Small Molecule Inhibitors of Shiga Toxin; max response, %; 12% of 300,000 active; cell reporter, cycloheximide protein synthesis inhibition counterscreen; in the data active = max response mostly above about 13%, no sharp cut-off; inactive = mostly below about 14%; note: read at 38.3 µM for the half of the compounds with a filed dose
SARS PLP yeast: qHTS of Yeast-based Assay for SARS-CoV PLP | S. cerevisiae expressing SARS-CoV PLpro, growth rescue | Potency, µM (series often up to 32.9 µM), hits mostly activators | 0.19% of 330,000 active | AID 485353, 2010; calls by dose curve; note: nearly all actives have a fitted effect of over 55% in size
Hits are given with their value; [ ] = dose if it differs, or a comment. An excerpt weighted towards active compounds, which were near 21% of everything screened. Unless noted, calls come from the whole dose curve; as a rule, active = well fitted inhibition curve with a large enough effect; inconclusive = small, poorly fitted or top-dose-only effect, or another doubt; inactive = no such curve, though single readings can be large or run the other way.

Screening Cc1ccc(OCCn2cc(C#N)c3ccccc32)cc1 returned Shiga toxin inh inactive, Pf growth 96h inconclusive, Pf growth 48h 8.3µM, NS1 function inh inactive, Cycloheximide cs inactive and SARS PLP yeast inactive.
For Cc1oc(-c2cccs2)nc1CS(=O)CC(=O)NCCCN1CC(C)CC(C)C1 (stereo unspecified) the results were Shiga toxin inh inactive, Pf growth 96h 12µM, NS1 function inh inactive, Cycloheximide cs inactive and SARS PLP yeast inactive.
For CCOC(=O)c1cnc(-c2ccccc2)nc1N(C)C the results were Shiga toxin inh 120, Pf growth 48h inactive, NS1 function inh inactive, Cycloheximide cs 48 and SARS PLP yeast inactive.
Screening N#Cc1ccc(-c2ccccc2)nc1SCC(=O)c1cc2ccccc2oc1=O returned Shiga toxin inh inactive, Pf growth 96h inconclusive, Pf growth 48h 9.28µM, NS1 function inh inactive, Cycloheximide cs inactive and SARS PLP yeast inactive.
Screening CN(C)c1ccc(Nc2cc(Cl)ncn2)cc1 returned Pf growth 96h inconclusive, Pf growth 48h inactive, NS1 function inh inactive, Cycloheximide cs 41.7 and SARS PLP yeast inactive.
CCOc1ccccc1N1CCN(C(=S)NC(=O)C23CC4CC(CC(C4)C2)C3)CC1 was read as Shiga toxin inh inactive, Pf growth 96h inconclusive, Pf growth 48h 8.3µM, NS1 function inh inactive, Cycloheximide cs inactive and SARS PLP yeast inactive.
O=C(c1cc(-c2ccc3c(c2)OCO3)on1)N1CCCCC1 was read as Shiga toxin inh 54.8, Pf growth 96h 13.1µM, Pf growth 48h inactive, NS1 function inh inactive, Cycloheximide cs 25.0 and SARS PLP yeast inactive.
N/C(=N\N=C\c1ccc2c(c1)OCO2)c1nonc1N was read as Shiga toxin inh 74.7, Pf growth 96h inactive, Pf growth 48h inactive, NS1 function inh inactive, Cycloheximide cs 45.0 and SARS PLP yeast inactive.
`CCOc1ccc(NC(=O)Nc2ccc3c(c2)CCC3)cc1` gave Shiga toxin inh inactive, Pf growth 96h inactive, Pf growth 48h inactive, NS1 function inh inactive, Cycloheximide cs inactive and SARS PLP yeast inactive.
For COc1cc(CC(=O)N(C)CC(=O)Nc2cc(C)ccc2C)cc(OC)c1OC the results were Shiga toxin inh inactive, Pf growth 96h inactive, Pf growth 48h inactive, NS1 function inh inactive, Cycloheximide cs inactive and SARS PLP yeast inactive.
For Cc1cc(Cl)c(C(=O)Nc2cccc(C(F)(F)F)c2)c(C)n1 the results were Shiga toxin inh inactive, Pf growth 96h inconclusive, Pf growth 48h inactive, NS1 function inh inactive, Cycloheximide cs inactive and SARS PLP yeast inactive.
`CN1CCN(CCCNC(=O)c2ccc3c(=O)n(CCc4ccccc4)c(=O)[nH]c3c2)CC1` gave Shiga toxin inh inactive, Pf growth 96h inactive, Pf growth 48h inconclusive, NS1 function inh inactive, Cycloheximide cs inactive and SARS PLP yeast inactive.
Screening Cc1ccc(S(=O)(=O)NC(C)(C)CN2CCc3ccccc3C2)cc1 returned Shiga toxin inh inactive, Pf growth 96h inactive, Pf growth 48h inactive, NS1 function inh inactive, Cycloheximide cs inactive and SARS PLP yeast inactive.
`CC(=O)c1c(C)[nH]c(C(=O)OCc2cccc(Cl)c2)c1C` gave Shiga toxin inh 82, Pf growth 96h inactive, Pf growth 48h inactive, Cycloheximide cs 36 and SARS PLP yeast inactive.
Screening COc1ccc(C)cc1S(=O)(=O)N1CCC(C(=O)N2CCN(C)CC2)CC1 returned Shiga toxin inh inactive, Pf growth 96h inconclusive, Pf growth 48h inactive, NS1 function inh inactive, Cycloheximide cs inactive and SARS PLP yeast inactive.
For O=C(Nc1nc2cc3c(cc2s1)OCO3)C1CCCCC1 the results were Shiga toxin inh 108, Pf growth 96h inactive, Pf growth 48h inactive, NS1 function inh inactive, Cycloheximide cs 89 and SARS PLP yeast inactive.
Screening CCOC(=O)Nc1ccc(NC(=O)c2ccccc2F)cc1 returned Shiga toxin inh 85, Pf growth 96h inactive, Pf growth 48h inactive, NS1 function inh inactive, Cycloheximide cs 18 and SARS PLP yeast inactive.
Screening COc1ccccc1C(=O)NNc1ncc(C)s1 returned Shiga toxin inh inactive, Pf growth 96h inconclusive, Pf growth 48h inactive, NS1 function inh inactive, Cycloheximide cs inactive and SARS PLP yeast inactive.
For CC[C@]12c3[nH]c4ccc(OC)cc4c3CCN1C(=O)C(CC(=O)NCCCOC)C[C@@H]2C(=O)N1CCN(C(=O)C2CC2)CC1 (stereo partly specified) the results were SARS PLP yeast inactive.
`CC(C)OC(=O)c1cc(NC(=O)c2nn(C)cc2Br)cc(C(=O)OC(C)C)c1` gave Shiga toxin inh inactive, Pf growth 96h inactive, Pf growth 48h inactive, NS1 function inh inactive, Cycloheximide cs inactive and SARS PLP yeast inactive.
COc1ccccc1CNC(=O)Cn1cccc1C(=O)c1ccccc1C was read as Shiga toxin inh 46, Pf growth 96h inactive, Pf growth 48h inactive, NS1 function inh inactive, Cycloheximide cs 43 and SARS PLP yeast inactive.
For CS(=O)(=O)N1CCc2cc(C(=O)N3CCN(c4ccccc4F)CC3)ccc21 the results were Shiga toxin inh inactive, Pf growth 96h inactive, Pf growth 48h inactive, NS1 function inh inactive, Cycloheximide cs inactive and SARS PLP yeast inactive.
Screening Cc1ccc(NC(=O)COc2cccc(-n3cnnn3)c2)cc1S(=O)(=O)N1CCOCC1 returned Pf growth 96h inconclusive, Pf growth 48h 13µM and SARS PLP yeast inactive.
Screening COc1ccc(/C=N/NC(=O)C(O)(c2ccccc2)c2ccccc2)cc1OC returned Shiga toxin inh inactive, Pf growth 96h inactive, Pf growth 48h inactive, NS1 function inh inactive, Cycloheximide cs inactive and SARS PLP yeast inactive.
For CCCn1c(C)cc(=O)c2cc(NC(=O)c3cnccn3)ccc21 the results were Shiga toxin inh inactive, Pf growth 96h inactive, Pf growth 48h inactive, NS1 function inh inactive, Cycloheximide cs inactive and SARS PLP yeast inactive.
Cc1sc2ncnc(Nc3ccc(O)cc3)c2c1C was read as Shiga toxin inh inactive, Pf growth 96h inconclusive, Pf growth 48h inactive, NS1 function inh inactive, Cycloheximide cs inactive and SARS PLP yeast inactive.
COc1ccccc1NS(=O)(=O)c1cccc(C(=O)N/N=C/c2ccc([N+](=O)[O-])o2)c1 was read as Pf growth 96h 1.7µM, Pf growth 48h 1.9µM and SARS PLP yeast inactive.
N/C(=N\OC(=O)c1ccco1)c1ccccc1 was read as Shiga toxin inh active, Pf growth 96h inactive, Pf growth 48h inactive, NS1 function inh inactive, Cycloheximide cs 32 and SARS PLP yeast inactive.
Screening CC(C#N)Sc1ncnc2sc(-c3ccccc3)cc12 (stereo unspecified) returned Shiga toxin inh inactive, Pf growth 96h inactive, Pf growth 48h inactive, NS1 function inh inactive, Cycloheximide cs inactive and SARS PLP yeast inactive.
